40 molecules from PubChem BioAssay (NCATS) can be followed below.

Molecules are shown by their SMILES. Records with an inconclusive call do not appear. Values without a mark were called inactive. The call rests on the fitted dose curve; in most records, active means well fitted curve in either direction with a large enough effect (not every such curve was filed as active); inconclusive means small, poorly fitted or top-dose-only effect, or another doubt; inactive means flat fitted curve, though single readings scatter.
On the % scale 0 is the no-effect control and ±100 the full control effect.

One test in a line: AP1 Signaling Pathway (AID 357). The conditions noted are these: ME-180 AP-1-bla reporter, EGF-induced, beta-lactamase ratio, 5 h; at 17.2 µM (top of the series) unless noted. In short, it runs like this: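 ME-180 cells with beta-lactamase reporter under AP-1 response element, stimulated with EC50 EGF; compounds tested in titration series, 5 h at 37 °C. CCF4 substrate added 2.5 h at room temperature; 460/530 nm emission ratio gave %activity and AC50.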
For the molecule `CCOC(=O)c1ccccc1OCc1cc(/C=N/n2cncn2)ccc1OC`, the activity change, negative = inhibition was -21.7%.
The same measure, in the same setting: then `C=CCNc1nc(-c2ccc(O)c(C(N)=O)c2)cs1`, with -14.5%; and `COC(=O)c1n[nH]c2ccccc12`, with 9.29%.
Same read-out and setting: next, `O=C(Oc1ccccc1N1C(=O)CCC1=O)c1ccco1`: 11.4%; `CCN(CC)C(=O)COn1c(SCC(=O)N(CC)CC)nc2ccccc2c1=O`: -3.71%; `CCCCOc1ccc(C(=O)Nn2cnnc2)cc1`: 15.5%.
Turning to `O=c1cc(NCc2ccccc2)nc2n1CCCS2`, the activity change, negative = inhibition is 5.41%.
On the same count and under the same terms, then `C[N+](C)(C)CCOP(=O)([O-])OC[C@H](O)CO`, with 9.55%.
On the same count and under the same terms, then `CCn1nc(NC(=O)c2cccnc2)c2cc3ccccc3nc21`, with -12.7%; and `CC1(C)Cc2c(sc3nc4n(c(=O)c23)CCC4)CO1`, with -2.8%; and `Cn1c(=O)c2c3c(sc2n2c(SCC(=O)c4ccccc4)nnc12)COC(C)(C)C3`, with 5.44%.
On the same count and under the same terms, next, `CC(=O)NC(=O)Nc1sc(=S)n(C)c1C`: -0.255%; `COc1ccc2cnn(-c3ccccc3C)c(=O)c2c1OC`: 10.7%.
Regarding `CCN(CC)CCN1C(=O)c2ccccc2NC1c1cc(OC)c(OC)c(OC)c1` (stereo not given), the activity change, negative = inhibition is 8.96%.
`C=CCc1c(C)nc(SCCC)[nH]c1=O`: the activity change, negative = inhibition was 2.81%.
Take `CSc1nnc(N(CCC#N)CCC#N)s1`: the activity change, negative = inhibition was 2.14%.
On the same count and under the same terms, next, `Cn1c(=O)n(CCc2ccccc2)c(=O)c2c1ncn2Cc1ccccc1`: -15.9%.
As to `CCOc1cccc(NC(=O)C2CC(=O)NC(=Nc3ccccc3)S2)c1` (stereo not given), the activity change, negative = inhibition is -5.62%.
Still for that read-out and setting: next, `N#Cc1c(-c2ccco2)cc(C2CC2)nc1N`: -6.96%; `O=C1c2ccccc2C(=O)N1c1ncccn1`: 6.61%.
Still for that read-out and setting: next, `Cc1cc(=O)oc2ccc(OCC(=O)N3CCc4ccccc43)cc12`: 2.4%; `OC1CN=C2Sc3ccccc3N2C1` (stereo not given): 1.76%.
The same measure, in the same setting: then `c1cc2c(cc1C1=Nn3c(nnc3C3CCCCC3)SC1)OCO2`, with -22.3%.
Take `CCCOc1ccc(/C(O)=C2/C(=O)C(=O)N(CCN(C)C)C2c2ccncc2)cc1` (stereo not given): the activity change, negative = inhibition was -5.87%.
On the same count and under the same terms, next, `Nc1ccc2c3c(cccc13)CC2`: 0.829%.
In the case of `O=C(c1ccccc1)n1c(=S)nc2ccccn21`, the activity change, negative = inhibition is 4.19%.
Still for that read-out and setting: next, `CSc1nncc(=O)[nH]1`: 16.2%; `CCN1CCc2c(C#N)c(N3CCOCC3)nc(NCCO)c2C1`: 0.329%; `CCCCCSc1nc(O)cc(=O)[nH]1`: -9.05%.
In the case of `CCCOc1cccc(-c2nnc(N)s2)c1`, the activity change, negative = inhibition is -15.9%.
On to `CC1=C(c2ccc(Cl)cc2)[N+](=O)C(C)(C)N1[O-]`, for which the activity change, negative = inhibition was 8.72%.
The same measure, in the same setting: then `CN=c1sc2ccccc2n1CC(O)COc1ccccc1` (stereo not given), with -17.6%.
Regarding `COc1cc(C(=O)Nc2ccc(O)cc2C(=O)O)ccc1OC(C)=O`, the activity change, negative = inhibition was -6.46%.
Still for that read-out and setting: next, `c1nc(NC2CCCCC2)c2[nH]cnc2n1`: -4.39%; `CCN(CC)CCN1C(=O)C(=O)/C(=C(/O)c2c(C)[nH]c(C(=O)OC)c2C)C1c1ccc(OC)cc1` (stereo not given): 9.19%; `OCCCc1nc2ccccc2n1CCc1ccccc1`: 6.55%.
For the molecule `CN(C)CC(O)COc1cccc(OCC(O)CN(C)C)c1` (stereo not given), the activity change, negative = inhibition was 1.26%.
Regarding `CCC(=O)Nc1ccc(-c2nnc(SCC(=O)NCC3CCCO3)n2C)cc1` (stereo not given), the activity change, negative = inhibition is -2.29%.
Same read-out and setting: then `C(=N\n1cnnc1)/c1cccnc1`, with -4.05%; and `CC1CCc2cc(F)cc3c(O)c(C(=O)Nc4cnccn4)c(=O)n1c23` (stereo not given), with -8.92%.

A further test is described as follows: NFAT Signaling Pathway (AID 444).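 Further: carbachol stimulus at about its EC50 of 1 µM final.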 The conditions noted are these: Jurkat NFAT-bla M1, carbachol, beta-lactamase ratio, 5 h; at 17.2 µM (top of the series) unless noted. In short, it runs like this:
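Read-out: CCF4 FRET ratio (460 nm/530 nm) after 1 h RT dye loading, used for %activity and AC50 from titration series. Cells: Jurkat NFAT-β-lactamase/M1 line, treated with compound plus 1 uM carbachol for 5 h, 37 °C.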
As for `CCOC(=O)c1ccccc1OCc1cc(/C=N/n2cncn2)ccc1OC`, the activity change, negative = inhibition was 8.94%.
The same measure, in the same setting: next, `C=CCNc1nc(-c2ccc(O)c(C(N)=O)c2)cs1`: 25.2%; `COC(=O)c1n[nH]c2ccccc12`: 15.6%; `O=C(Oc1ccccc1N1C(=O)CCC1=O)c1ccco1`: 8.69%.
On the same count and under the same terms, next, `CCN(CC)C(=O)COn1c(SCC(=O)N(CC)CC)nc2ccccc2c1=O`: 17.3%; `CCCCOc1ccc(C(=O)Nn2cnnc2)cc1`: 4.61%; `O=c1cc(NCc2ccccc2)nc2n1CCCS2`: 19%.
Same read-out and setting: next, `C[N+](C)(C)CCOP(=O)([O-])OC[C@H](O)CO`: 0.0397%; `CCn1nc(NC(=O)c2cccnc2)c2cc3ccccc3nc21`: 9.22%; `CC1(C)Cc2c(sc3nc4n(c(=O)c23)CCC4)CO1`: 2.28%.
In the case of `Cn1c(=O)c2c3c(sc2n2c(SCC(=O)c4ccccc4)nnc12)COC(C)(C)C3`, the activity change, negative = inhibition was -28.1%.
Still for that read-out and setting: next, `CC(=O)NC(=O)Nc1sc(=S)n(C)c1C`: 15.7%; `COc1ccc2cnn(-c3ccccc3C)c(=O)c2c1OC`: -6.03%.
Same read-out and setting: then `CCN(CC)CCN1C(=O)c2ccccc2NC1c1cc(OC)c(OC)c(OC)c1` (stereo not given), with 5.73%; and `C=CCc1c(C)nc(SCCC)[nH]c1=O`, with -9.46%.
Still for that read-out and setting: then `CSc1nnc(N(CCC#N)CCC#N)s1`, with 21.3%; and `Cn1c(=O)n(CCc2ccccc2)c(=O)c2c1ncn2Cc1ccccc1`, with -7.53%; and `CCOc1cccc(NC(=O)C2CC(=O)NC(=Nc3ccccc3)S2)c1` (stereo not given), with 6.96%.
Take `N#Cc1c(-c2ccco2)cc(C2CC2)nc1N`: the activity change, negative = inhibition was 9.72%.
On the same count and under the same terms, then `O=C1c2ccccc2C(=O)N1c1ncccn1`, with -3.61%; and `Cc1cc(=O)oc2ccc(OCC(=O)N3CCc4ccccc43)cc12`, with -12%; and `OC1CN=C2Sc3ccccc3N2C1` (stereo not given), with -2.78%.
On the same count and under the same terms, next, `c1cc2c(cc1C1=Nn3c(nnc3C3CCCCC3)SC1)OCO2`: 14.4%; `CCCOc1ccc(/C(O)=C2/C(=O)C(=O)N(CCN(C)C)C2c2ccncc2)cc1` (stereo not given): 4.76%.
Same read-out and setting: then `Nc1ccc2c3c(cccc13)CC2`, with 11.5%.
`O=C(c1ccccc1)n1c(=S)nc2ccccn21`: the activity change, negative = inhibition is -14%.
Still for that read-out and setting: next, `CSc1nncc(=O)[nH]1`: 0.69%; `CCN1CCc2c(C#N)c(N3CCOCC3)nc(NCCO)c2C1`: 3.49%.
The same measure, in the same setting: then `CCCCCSc1nc(O)cc(=O)[nH]1`, with 11.4%; and `CCCOc1cccc(-c2nnc(N)s2)c1`, with -11.9%.
On the same count and under the same terms, then `CC1=C(c2ccc(Cl)cc2)[N+](=O)C(C)(C)N1[O-]`, with 13.4%; and `CN=c1sc2ccccc2n1CC(O)COc1ccccc1` (stereo not given), with -17.8%; and `COc1cc(C(=O)Nc2ccc(O)cc2C(=O)O)ccc1OC(C)=O`, with 22.4%.
On to `c1nc(NC2CCCCC2)c2[nH]cnc2n1`, for which the activity change, negative = inhibition is 2.42%.
Consider `CCN(CC)CCN1C(=O)C(=O)/C(=C(/O)c2c(C)[nH]c(C(=O)OC)c2C)C1c1ccc(OC)cc1` (stereo not given), for which the activity change, negative = inhibition is 8.2%.
On the same count and under the same terms, next, `OCCCc1nc2ccccc2n1CCc1ccccc1`: -7.48%; `CN(C)CC(O)COc1cccc(OCC(O)CN(C)C)c1` (stereo not given): -0.493%.
Same read-out and setting: next, `CCC(=O)Nc1ccc(-c2nnc(SCC(=O)NCC3CCCO3)n2C)cc1` (stereo not given): -1.98%; `C(=N\n1cnnc1)/c1cccnc1`: -13.4%; `CC1CCc2cc(F)cc3c(O)c(C(=O)Nc4cnccn4)c(=O)n1c23` (stereo not given): 19.5%.
